Measured values as given in publication PMC7862700, “An all-to-all approach to the identification of sequence-specific readers for epigenetic DNA modifications on cytosine”.

How the values were obtained:
Experiment in all cases: DAPPL (digital affinity profiling via proximity ligation, sequencing); 10 mM Tris-HCl pH 7.5, 50 mM NaCl, 1 mM DTT, 4% glycerol, room temperature, 30 min; GST-TFs on glutathione beads, 16-mer random dsDNA library, 0.1% formaldehyde crosslink after washing; high values mean tight binding
FEV = molecular target: T1, FEV (Homo sapiens, UniProt Q99581 1-238); conditions: protein: recombinant; tags: N-terminal GST; dsDNA, one strand shown
T1 sequence: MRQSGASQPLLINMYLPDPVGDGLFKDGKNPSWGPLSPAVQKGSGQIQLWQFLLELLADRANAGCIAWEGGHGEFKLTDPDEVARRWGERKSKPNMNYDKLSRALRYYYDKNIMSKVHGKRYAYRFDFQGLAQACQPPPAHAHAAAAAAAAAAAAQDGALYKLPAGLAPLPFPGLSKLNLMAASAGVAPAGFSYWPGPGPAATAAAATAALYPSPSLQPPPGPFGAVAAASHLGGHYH
How it was run: (§1)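 After expression in yeast as GST fusions, human transcription factors were bound to glutathione beads, DNA-barcoded and mixed with a tag-only sample. The pools were incubated with 200 nmole of a 16-mer random double-stranded DNA library in Tris/NaCl/DTT/glycerol buffer (30 min, room temperature), washed and crosslinked with 0.1% formaldehyde. Proximity ligation with BsaI/T4 ligase ran for 1 h at 37 °C, before PCR amplification and sequencing on an Illumina NextSeq500. Binding signal is a hexamer's read frequency for a factor divided by its frequency for the tag-only sample.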

ETV5 = ETV5 (Homo sapiens, UniProt P41161 1-510); conditions: protein: recombinant; tags: N-terminal GST; dsDNA, one strand shown
How it was run: as §1

HSF1 = HSF1 (Homo sapiens, UniProt Q00613 1-529); conditions: protein: recombinant; tags: N-terminal GST; chain copies: 3; dsDNA, one strand shown
How it was run: as §1

SPIC = molecular target: T2, SPIC (Homo sapiens, UniProt Q8N5J4 1-248); conditions: protein: recombinant; tags: N-terminal GST; dsDNA, one strand shown
T2 sequence: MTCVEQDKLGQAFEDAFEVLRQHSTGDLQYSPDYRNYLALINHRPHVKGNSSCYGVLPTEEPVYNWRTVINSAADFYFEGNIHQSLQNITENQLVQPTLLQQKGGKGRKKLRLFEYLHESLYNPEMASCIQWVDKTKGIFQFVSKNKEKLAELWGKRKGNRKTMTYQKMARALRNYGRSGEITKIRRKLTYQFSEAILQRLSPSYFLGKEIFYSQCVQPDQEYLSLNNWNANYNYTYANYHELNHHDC
How it was run: as §1

ELF4 = ELF4 (Homo sapiens, UniProt Q99607 1-663); conditions: protein: recombinant; tags: N-terminal GST; dsDNA, one strand shown
How it was run: as §1

ELK4 = molecular target: T3, ELK4 (Homo sapiens, UniProt P28324-2 1-405); conditions: protein: recombinant; tags: N-terminal GST; dsDNA, one strand shown
T3 sequence: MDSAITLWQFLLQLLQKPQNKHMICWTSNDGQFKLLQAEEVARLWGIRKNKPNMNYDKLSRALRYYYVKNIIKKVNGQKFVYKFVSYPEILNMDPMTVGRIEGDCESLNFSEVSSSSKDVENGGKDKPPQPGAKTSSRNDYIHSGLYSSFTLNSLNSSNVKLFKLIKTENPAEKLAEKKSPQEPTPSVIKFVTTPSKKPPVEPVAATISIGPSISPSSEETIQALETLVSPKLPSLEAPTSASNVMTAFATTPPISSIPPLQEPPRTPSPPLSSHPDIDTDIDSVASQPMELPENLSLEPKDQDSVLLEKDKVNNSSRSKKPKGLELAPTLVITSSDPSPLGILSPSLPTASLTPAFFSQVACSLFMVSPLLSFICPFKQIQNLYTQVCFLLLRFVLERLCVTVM
How it was run: as §1

ETV2 = molecular target: T4, ETV2 (Homo sapiens, UniProt O00321 1-342); conditions: protein: recombinant; tags: N-terminal GST; dsDNA, one strand shown
T4 sequence: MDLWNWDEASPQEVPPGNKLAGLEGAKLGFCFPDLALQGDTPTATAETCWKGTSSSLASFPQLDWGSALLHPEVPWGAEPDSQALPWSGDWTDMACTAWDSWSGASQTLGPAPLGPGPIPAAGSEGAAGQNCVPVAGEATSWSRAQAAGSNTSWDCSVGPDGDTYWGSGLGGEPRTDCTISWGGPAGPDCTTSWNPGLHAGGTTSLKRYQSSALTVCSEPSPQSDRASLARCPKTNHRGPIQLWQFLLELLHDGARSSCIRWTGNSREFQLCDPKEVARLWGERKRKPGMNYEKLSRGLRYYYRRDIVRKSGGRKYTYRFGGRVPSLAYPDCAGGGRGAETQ
How it was run: as §1

ELF3 = molecular target: T5, ELF3 (Homo sapiens, UniProt P78545 1-371); conditions: protein: recombinant; tags: N-terminal GST; dsDNA, one strand shown
T5 sequence: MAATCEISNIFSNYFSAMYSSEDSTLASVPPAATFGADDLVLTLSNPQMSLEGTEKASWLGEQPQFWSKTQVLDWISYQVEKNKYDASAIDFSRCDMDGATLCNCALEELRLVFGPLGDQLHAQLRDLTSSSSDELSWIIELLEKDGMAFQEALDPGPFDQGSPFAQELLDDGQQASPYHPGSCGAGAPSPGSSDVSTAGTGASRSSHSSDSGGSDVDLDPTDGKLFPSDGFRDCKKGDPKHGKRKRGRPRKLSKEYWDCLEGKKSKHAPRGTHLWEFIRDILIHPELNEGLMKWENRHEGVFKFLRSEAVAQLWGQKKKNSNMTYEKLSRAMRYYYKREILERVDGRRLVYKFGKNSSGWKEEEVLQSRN
How it was run: as §1

CRX = CRX (Homo sapiens, UniProt O43186 1-299); conditions: protein: recombinant; tags: N-terminal GST; dsDNA, one strand shown
How it was run: as §1

ETV1 = ETV1 (Homo sapiens, UniProt P50549 1-477); conditions: protein: recombinant; tags: N-terminal GST; dsDNA, one strand shown
How it was run: as §1

ERF = molecular target: T6, ERF (Homo sapiens, UniProt P50548 1-548); conditions: protein: recombinant; tags: N-terminal GST; dsDNA, one strand shown
T6 sequence: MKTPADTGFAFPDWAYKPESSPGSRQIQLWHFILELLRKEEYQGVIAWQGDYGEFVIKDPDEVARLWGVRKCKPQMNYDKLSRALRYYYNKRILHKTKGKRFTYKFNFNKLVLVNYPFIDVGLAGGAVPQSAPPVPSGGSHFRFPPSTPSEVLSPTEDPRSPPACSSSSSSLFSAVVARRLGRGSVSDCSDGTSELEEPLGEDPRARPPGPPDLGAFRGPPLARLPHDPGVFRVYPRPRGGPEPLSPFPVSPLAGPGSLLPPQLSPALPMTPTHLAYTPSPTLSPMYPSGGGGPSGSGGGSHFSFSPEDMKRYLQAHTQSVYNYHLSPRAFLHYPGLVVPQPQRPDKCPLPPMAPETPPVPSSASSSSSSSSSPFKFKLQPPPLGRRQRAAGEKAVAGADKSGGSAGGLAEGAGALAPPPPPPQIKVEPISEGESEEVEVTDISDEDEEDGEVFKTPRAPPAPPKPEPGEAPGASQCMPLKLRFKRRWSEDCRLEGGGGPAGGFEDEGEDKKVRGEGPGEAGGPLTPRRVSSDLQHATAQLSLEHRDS
How it was run: as §1

ETV3L = molecular target: T7, ETV3L (Homo sapiens, UniProt Q6ZN32 1-361); conditions: protein: recombinant; tags: N-terminal GST; dsDNA, one strand shown
T7 sequence: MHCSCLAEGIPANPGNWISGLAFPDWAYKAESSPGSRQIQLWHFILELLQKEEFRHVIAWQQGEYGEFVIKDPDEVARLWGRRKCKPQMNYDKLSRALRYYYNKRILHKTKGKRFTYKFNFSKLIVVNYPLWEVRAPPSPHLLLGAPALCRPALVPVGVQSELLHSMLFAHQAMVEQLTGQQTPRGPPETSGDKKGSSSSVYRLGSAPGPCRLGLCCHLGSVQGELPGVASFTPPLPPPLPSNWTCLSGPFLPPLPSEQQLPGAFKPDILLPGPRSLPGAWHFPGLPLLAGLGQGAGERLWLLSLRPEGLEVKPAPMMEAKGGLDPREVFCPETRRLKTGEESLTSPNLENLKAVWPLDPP
How it was run: as §1

ETS2 = molecular target: T8, ETS2 (Homo sapiens, UniProt P15036 1-469); conditions: protein: recombinant; tags: N-terminal GST; dsDNA, one strand shown
T8 sequence: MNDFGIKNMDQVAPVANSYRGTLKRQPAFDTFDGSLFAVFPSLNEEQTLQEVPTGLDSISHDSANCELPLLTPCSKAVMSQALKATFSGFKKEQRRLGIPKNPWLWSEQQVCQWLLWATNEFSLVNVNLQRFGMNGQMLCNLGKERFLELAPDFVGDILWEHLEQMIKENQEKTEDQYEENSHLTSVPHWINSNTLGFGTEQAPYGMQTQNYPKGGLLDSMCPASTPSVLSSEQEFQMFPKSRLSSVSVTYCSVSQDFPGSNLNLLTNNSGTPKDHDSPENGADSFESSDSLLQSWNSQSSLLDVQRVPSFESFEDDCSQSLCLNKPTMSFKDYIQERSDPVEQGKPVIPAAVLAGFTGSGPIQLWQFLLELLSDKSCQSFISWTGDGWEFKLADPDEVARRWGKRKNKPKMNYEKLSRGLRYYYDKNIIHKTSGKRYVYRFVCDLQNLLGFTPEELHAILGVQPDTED
How it was run: as §1

SPDEF = molecular target: T9, SPDEF (Homo sapiens, UniProt O95238 1-335); conditions: protein: recombinant; tags: N-terminal GST; dsDNA, one strand shown
T9 sequence: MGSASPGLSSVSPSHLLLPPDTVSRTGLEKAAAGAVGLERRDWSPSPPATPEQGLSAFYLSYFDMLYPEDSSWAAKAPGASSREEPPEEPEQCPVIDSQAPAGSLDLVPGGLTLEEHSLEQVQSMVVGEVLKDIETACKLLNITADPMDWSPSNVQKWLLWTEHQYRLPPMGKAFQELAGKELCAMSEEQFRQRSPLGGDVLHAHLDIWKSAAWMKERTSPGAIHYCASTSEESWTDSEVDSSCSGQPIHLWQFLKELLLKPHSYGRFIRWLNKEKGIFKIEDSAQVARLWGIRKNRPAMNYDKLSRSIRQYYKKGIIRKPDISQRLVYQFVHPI
How it was run: as §1

ETV7 = molecular target: T10, ETV7 (Homo sapiens, UniProt Q9Y603 1-341); conditions: protein: recombinant; tags: N-terminal GST; dsDNA, one strand shown
T10 sequence: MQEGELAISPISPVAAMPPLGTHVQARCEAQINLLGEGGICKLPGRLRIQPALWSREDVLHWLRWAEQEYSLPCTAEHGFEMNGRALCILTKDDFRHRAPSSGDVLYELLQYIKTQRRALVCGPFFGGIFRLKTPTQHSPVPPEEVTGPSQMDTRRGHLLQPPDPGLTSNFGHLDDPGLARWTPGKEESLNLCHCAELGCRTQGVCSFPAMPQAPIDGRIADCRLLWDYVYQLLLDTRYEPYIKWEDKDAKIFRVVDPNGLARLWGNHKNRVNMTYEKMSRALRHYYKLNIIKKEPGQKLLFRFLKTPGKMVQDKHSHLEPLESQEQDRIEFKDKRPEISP
How it was run: as §1

ELF5 = molecular target: T11, ELF5 (Homo sapiens, UniProt Q9UKW6-2 1-255); conditions: protein: recombinant; tags: N-terminal GST; dsDNA, one strand shown
T11 sequence: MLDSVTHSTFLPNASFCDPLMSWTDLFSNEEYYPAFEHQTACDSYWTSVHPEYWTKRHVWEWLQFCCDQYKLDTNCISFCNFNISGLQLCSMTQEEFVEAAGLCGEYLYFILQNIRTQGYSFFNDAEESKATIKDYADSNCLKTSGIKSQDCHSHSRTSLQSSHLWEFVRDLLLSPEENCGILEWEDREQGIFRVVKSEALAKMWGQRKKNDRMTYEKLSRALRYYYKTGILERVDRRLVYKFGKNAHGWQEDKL
How it was run: as §1

ETV3 = molecular target: T12, ETV3 (Homo sapiens, UniProt P41162-2 1-143); conditions: protein: recombinant; tags: N-terminal GST; dsDNA, one strand shown
T12 sequence: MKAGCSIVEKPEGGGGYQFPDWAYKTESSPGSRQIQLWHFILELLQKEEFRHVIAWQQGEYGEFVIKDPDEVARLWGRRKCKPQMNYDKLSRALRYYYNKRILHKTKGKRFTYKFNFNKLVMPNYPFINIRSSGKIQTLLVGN
How it was run: as §1

ETV6 = ETV6 (Homo sapiens, UniProt P41212 1-452); conditions: protein: recombinant; tags: N-terminal GST; dsDNA, one strand shown
How it was run: as §1

Chain of ETV6 (P41212 whole entry): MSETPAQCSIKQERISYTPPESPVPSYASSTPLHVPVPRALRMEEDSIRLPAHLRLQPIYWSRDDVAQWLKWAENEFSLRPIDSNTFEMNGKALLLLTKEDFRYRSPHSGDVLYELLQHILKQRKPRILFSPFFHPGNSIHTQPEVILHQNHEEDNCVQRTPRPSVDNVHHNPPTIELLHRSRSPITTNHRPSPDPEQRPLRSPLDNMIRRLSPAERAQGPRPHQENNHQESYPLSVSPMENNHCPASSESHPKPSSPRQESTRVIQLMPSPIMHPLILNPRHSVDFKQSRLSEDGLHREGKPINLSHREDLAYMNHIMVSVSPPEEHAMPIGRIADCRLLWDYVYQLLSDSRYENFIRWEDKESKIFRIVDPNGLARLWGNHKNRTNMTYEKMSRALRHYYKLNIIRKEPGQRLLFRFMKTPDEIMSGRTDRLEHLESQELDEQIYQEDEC
Chain of HSF1 (Q00613 whole entry): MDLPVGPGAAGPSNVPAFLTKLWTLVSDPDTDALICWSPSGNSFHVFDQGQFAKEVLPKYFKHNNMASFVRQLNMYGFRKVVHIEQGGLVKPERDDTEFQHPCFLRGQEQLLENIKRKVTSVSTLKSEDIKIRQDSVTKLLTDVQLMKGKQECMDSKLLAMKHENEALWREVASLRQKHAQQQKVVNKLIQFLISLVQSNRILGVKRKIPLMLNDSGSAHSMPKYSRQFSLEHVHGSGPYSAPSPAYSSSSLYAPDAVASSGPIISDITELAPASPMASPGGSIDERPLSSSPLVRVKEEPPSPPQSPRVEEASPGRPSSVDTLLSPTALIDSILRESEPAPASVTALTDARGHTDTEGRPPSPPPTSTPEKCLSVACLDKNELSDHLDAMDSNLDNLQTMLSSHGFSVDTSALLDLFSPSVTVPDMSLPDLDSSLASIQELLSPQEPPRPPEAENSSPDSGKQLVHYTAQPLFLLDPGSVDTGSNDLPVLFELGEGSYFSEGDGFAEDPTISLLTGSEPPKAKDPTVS
Chain of ETV1 (P50549 whole entry): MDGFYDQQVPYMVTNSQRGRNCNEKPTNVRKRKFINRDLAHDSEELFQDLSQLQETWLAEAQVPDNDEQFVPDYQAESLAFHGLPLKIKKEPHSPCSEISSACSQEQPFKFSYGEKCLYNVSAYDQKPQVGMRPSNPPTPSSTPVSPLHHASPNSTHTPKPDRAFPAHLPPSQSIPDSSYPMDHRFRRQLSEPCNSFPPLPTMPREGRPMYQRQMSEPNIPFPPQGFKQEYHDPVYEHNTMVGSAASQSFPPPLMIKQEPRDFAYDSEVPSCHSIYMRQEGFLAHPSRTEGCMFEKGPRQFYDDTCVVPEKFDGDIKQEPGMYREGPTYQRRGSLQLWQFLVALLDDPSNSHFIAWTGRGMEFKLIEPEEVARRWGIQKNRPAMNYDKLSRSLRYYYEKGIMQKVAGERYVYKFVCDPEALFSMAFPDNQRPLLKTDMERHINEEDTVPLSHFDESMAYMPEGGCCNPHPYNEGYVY
Chain of CRX (O43186 whole entry): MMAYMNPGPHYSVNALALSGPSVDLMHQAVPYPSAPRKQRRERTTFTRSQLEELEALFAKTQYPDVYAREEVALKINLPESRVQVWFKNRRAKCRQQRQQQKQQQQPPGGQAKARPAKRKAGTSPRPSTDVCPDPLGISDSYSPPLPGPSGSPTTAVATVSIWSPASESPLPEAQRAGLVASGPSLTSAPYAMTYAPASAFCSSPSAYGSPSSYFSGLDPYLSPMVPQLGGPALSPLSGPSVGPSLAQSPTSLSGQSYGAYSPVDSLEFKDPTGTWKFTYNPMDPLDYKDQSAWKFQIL
Chain of ELF4 (Q99607 whole entry): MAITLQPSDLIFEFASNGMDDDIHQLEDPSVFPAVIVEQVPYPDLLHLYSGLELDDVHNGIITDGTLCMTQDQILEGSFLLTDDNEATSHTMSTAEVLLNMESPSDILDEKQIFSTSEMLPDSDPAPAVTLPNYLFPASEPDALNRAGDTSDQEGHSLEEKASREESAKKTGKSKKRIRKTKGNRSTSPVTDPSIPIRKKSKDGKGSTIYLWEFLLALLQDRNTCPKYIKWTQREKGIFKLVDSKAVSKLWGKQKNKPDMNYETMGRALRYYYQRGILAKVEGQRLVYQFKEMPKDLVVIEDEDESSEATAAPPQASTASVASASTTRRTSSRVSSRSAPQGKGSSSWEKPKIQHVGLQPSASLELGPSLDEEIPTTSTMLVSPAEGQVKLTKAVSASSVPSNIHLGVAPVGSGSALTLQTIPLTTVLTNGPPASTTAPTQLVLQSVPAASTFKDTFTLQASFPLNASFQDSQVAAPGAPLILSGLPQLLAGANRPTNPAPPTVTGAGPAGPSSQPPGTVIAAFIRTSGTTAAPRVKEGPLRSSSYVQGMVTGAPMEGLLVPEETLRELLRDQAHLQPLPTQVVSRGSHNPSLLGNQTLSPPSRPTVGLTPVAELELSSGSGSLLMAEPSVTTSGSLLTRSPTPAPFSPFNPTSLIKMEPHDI
Chain of ETV5 (P41161 whole entry): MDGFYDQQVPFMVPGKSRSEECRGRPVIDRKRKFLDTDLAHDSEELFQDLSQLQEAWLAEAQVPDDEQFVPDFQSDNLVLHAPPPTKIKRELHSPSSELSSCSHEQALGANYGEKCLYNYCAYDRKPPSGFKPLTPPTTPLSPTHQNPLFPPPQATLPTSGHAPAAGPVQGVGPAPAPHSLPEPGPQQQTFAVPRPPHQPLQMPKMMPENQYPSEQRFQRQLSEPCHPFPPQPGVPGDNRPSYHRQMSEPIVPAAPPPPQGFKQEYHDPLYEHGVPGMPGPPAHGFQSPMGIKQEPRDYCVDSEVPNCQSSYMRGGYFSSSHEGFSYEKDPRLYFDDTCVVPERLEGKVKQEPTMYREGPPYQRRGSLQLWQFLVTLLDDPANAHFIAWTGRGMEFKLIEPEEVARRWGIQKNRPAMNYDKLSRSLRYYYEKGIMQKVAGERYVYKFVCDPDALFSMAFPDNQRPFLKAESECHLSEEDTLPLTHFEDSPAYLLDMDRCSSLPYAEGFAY

With TCCTAG the binding signal (FEV) was 1.19 fold enrichment (6-mer frequency, TF over GST control), the binding signal (ETV5) was 1.33 fold enrichment (6-mer frequency, TF over GST control) and the binding signal (HSF1) was 1.45 fold enrichment (6-mer frequency, TF over GST control). The binding signal (SPIC) was 1.2 fold enrichment (6-mer frequency, TF over GST control), the binding signal (ELF4) was 1.29 fold enrichment (6-mer frequency, TF over GST control) and the binding signal (ELK4) was 1.24 fold enrichment (6-mer frequency, TF over GST control). For the same sequence, the binding signal (ETV2) was 1.23 fold enrichment (6-mer frequency, TF over GST control), the binding signal (ELF3) was 1.2 fold enrichment (6-mer frequency, TF over GST control) and the binding signal (CRX) was 1.29 fold enrichment (6-mer frequency, TF over GST control). For the same sequence, the binding signal (ETV1) was 1.41 fold enrichment (6-mer frequency, TF over GST control), the binding signal (ERF) was 1.26 fold enrichment (6-mer frequency, TF over GST control) and the binding signal (ETV3L) was 1.08 fold enrichment (6-mer frequency, TF over GST control). For the same sequence, the binding signal (ETS2) was 1.26 fold enrichment (6-mer frequency, TF over GST control), the binding signal (SPDEF) was 1.4 fold enrichment (6-mer frequency, TF over GST control) and the binding signal (ETV7) was 1.25 fold enrichment (6-mer frequency, TF over GST control). For the same sequence, the binding signal (ELF5) was 1.41 fold enrichment (6-mer frequency, TF over GST control), the binding signal (ETV3) was 1.32 fold enrichment (6-mer frequency, TF over GST control) and the binding signal (ETV6) was 1.26 fold enrichment (6-mer frequency, TF over GST control).
